SMILES strings stand for the structures. Some of the results follow. Calls of active or inactive are those of the source. The call rests on the fitted dose curve.

Potency data for four compounds are collected here from PubChem BioAssay AID504421 (National Center for Advancing Translational Sciences (NCATS), 2011).

The experiment deals with Dual specificity protein kinase CLK4 (Homo sapiens) (UniProt Q9HAZ1). Put plainly: Kinase Inhibition Study on Inhibitors of CDC-like Kinase 4 (Reaction Biology data): SAR round 2. The conditions noted are these: Reaction Biology kinase assay, 10 uM ATP. The text has this: NIH Molecular Libraries Probe Production Centers Network [MLPCN] NIH Chemical Genomics Center [NCGC] MLPCN Grant: 1R03MH084827-01 Assay Submitter (PI): Tom Misteli NCGC Assay Overview: Alternative splicing of pre-mRNAs plays a major role in the regulation of eukaryotic gene expression. Alternative splicing is now thought to be one of the primary reasons for the complexity of higher organisms leading to an average of three protein isoforms per gene. Aberrant splicing can lead to a number of diseases and is known to play a role in rare genetic diseases such as progeria syndrome. Hutchinson-Gilford Progeria Syndrome (HGPS) is a pediatric premature aging disease caused by a spontaneous mutation in the lamin A/C (LMNA) gene due to a single point mutation in the lamin A gene effecting 1 in 4 million people. To identify both specific splicing modulators of the lamin A gene as well as general splicing modulators, a cell-based HTS assay was developed using a minigene reporter system (AIDs, 1459 & 1487). […] This AID summarizes the characterization of lead compounds in Clk4.
Sequence of Dual specificity protein kinase CLK4 (Homo sapiens) (Q9HAZ1 whole entry, looked up, canonical isoform): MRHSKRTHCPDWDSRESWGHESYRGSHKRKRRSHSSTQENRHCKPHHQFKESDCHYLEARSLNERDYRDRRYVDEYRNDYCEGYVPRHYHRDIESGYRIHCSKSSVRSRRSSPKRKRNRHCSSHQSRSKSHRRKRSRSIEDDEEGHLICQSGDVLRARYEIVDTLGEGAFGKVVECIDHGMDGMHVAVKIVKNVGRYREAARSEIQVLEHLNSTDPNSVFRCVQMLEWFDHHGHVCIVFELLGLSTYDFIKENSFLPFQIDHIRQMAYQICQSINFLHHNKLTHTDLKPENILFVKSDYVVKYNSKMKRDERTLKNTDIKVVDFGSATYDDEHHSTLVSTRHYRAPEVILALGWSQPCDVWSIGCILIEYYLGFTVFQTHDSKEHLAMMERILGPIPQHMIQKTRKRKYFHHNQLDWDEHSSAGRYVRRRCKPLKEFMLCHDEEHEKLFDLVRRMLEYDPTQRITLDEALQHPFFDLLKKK
All kinase reactions were performed using 10 uM ATP in the assay. 100% activity was taken from kinase reactions with DMSO alone (the vehicle used for compound stock solutions).
Turning to `CC(Nc1ncnc2ccc(-c3ccc4c(c3)OCO4)cc12)c1ccco1` (centres undefined), the Potency is 7600 nM (active).

As for `c1nc(N2CCOCC2)c2cc(-c3ccc4c(c3)OCO4)ccc2n1`, the Potency is 135 nM (active). Under `c1coc(CCNc2ncnc3ccc(-c4ccc5c(c4)OCO5)cc23)c1` stands 42 nM (active); under `CN(Cc1cncn1C)c1ncnc2ccc(-c3ccc4c(c3)OCO4)cc12`, 507 nM (active).
